Compound activity: PubChem BioAssay, several laboratories
3CLpro inhibitor: SARS-CoV 3CLpro protease inhibition; inhibition, % at 6 µM; recombinant SARS-CoV 3CLpro, quenched FRET peptide cleavage; actives 0.14% (n = 290,000); in the data active = inhibition above about 12%
FadD28 FP inh: M. tuberculosis FadD28 bisubstrate binding inhibition; FadD28 bisubstrate probe binding, fluorescence polarization; inhibition, % at 12.5 µM; actives 0.22% (n = 360,000); in the data active = inhibition above about 8.5%, passing the limit was not always enough
BioA inh: blocks M. tuberculosis BioA enzyme activity | purified M. tuberculosis BioA enzyme, plate reader | inhibition, % at 9.99 µM | actives 0.096% (n = 360,000) | AID 602481; in the data active = inhibition above about 40%
VHR inh abs: inhibitors of human VHR1 phosphatase (DUSP3) | recombinant VHR phosphatase, pNPP absorbance | inhibition, % at 13.3 µM | actives 0.52% (n = 290,000) | AID 1654; in the data active = inhibition above about 50%
Target sequence (P51452 whole entry, looked up): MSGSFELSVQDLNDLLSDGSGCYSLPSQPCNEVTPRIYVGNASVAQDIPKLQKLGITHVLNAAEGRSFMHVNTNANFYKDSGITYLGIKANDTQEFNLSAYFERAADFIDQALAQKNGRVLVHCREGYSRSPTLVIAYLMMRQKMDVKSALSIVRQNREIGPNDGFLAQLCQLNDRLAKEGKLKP
Mtb hypoxia rep: reduces hypoxia-regulated biosensor signal in M. tuberculosis; M. tuberculosis hypoxia-regulated fluorescent reporter, fluorescence; fluorescence inhibition, % (concentration not given with the values); actives 0.1% (n = 300,000); AID 1159583; in the data active = fluorescence inhibition mostly above about 23%, no sharp cut-off; inactive = mostly below about 17%
Active calls of the source: *. Compounds with a hit are over-represented: about 0.7% of the library has one in this group of screens.

`CC(/C=C1\SC(=S)N(NS(=O)(=O)c2ccc(C)cc2)C1=O)=C\c1ccccc1` gave 3CLpro inhibitor 2, FadD28 FP inh 11*, BioA inh -2, VHR inh abs 31 and Mtb hypoxia rep 12.
O=C(CN1C(=O)NC2(CCOc3ccccc32)C1=O)c1ccc(Br)cc1 (centres undefined) was read as 3CLpro inhibitor 1, FadD28 FP inh 21*, BioA inh 0, VHR inh abs 0 and Mtb hypoxia rep 7.
For N#CC1(NC(=O)COC(=O)C2=COCCO2)CCCCC1 the results were FadD28 FP inh 18* and BioA inh 2.
For CCOC(=O)Cn1cc(C(=O)c2ccco2)c2ccccc21 the results were 3CLpro inhibitor -1, FadD28 FP inh 15*, BioA inh 4, VHR inh abs 6 and Mtb hypoxia rep 5.
`O=C1/C(=C/c2ccc(N3CCCC3)cc2)NC(=S)N1C1CC1` gave 3CLpro inhibitor -3, FadD28 FP inh -1, BioA inh -6, VHR inh abs 52* and Mtb hypoxia rep 6.
For CC(=O)n1cc(N(C(=O)CCl)c2ccccc2)c2ccccc21 the results were 3CLpro inhibitor 6, FadD28 FP inh -2, BioA inh 2 and VHR inh abs 17.
CCCCCCC(=O)N1CC=CC(c2ccc(OC)cc2)N(Cc2ccc(F)cc2)C(=O)C1Cc1ccccc1 (centres undefined) was read as Mtb hypoxia rep 20.
COc1ccccc1NS(=O)(=O)c1ccc2c(c1)OCCO2 was read as 3CLpro inhibitor -4, FadD28 FP inh 0, BioA inh -1, VHR inh abs 58* and Mtb hypoxia rep -5.
CCC(C)[C@H](NC(=O)N1CC(=O)Nc2ccccc21)C(=O)Nc1nccs1 (some centres undefined) was read as 3CLpro inhibitor -4, FadD28 FP inh -1, BioA inh -3, VHR inh abs 52* and Mtb hypoxia rep 4.
N#CC(=NNc1cccc(C(F)(F)F)c1)C(=O)c1csc(-c2cccnc2)n1 was read as Mtb hypoxia rep 44*.
CN(C)c1ccc(C(c2nnnn2C(C)(C)C)N2CCN(C(=O)c3ccco3)CC2)cc1 (centres undefined) was read as 3CLpro inhibitor -3, FadD28 FP inh -1, BioA inh 2 and VHR inh abs 36.
`CC1(C)OC2C(CO)OC(n3cc(Br)c(=O)[nH]c3=O)C2O1` (centres undefined) gave Mtb hypoxia rep 3.
For NN=CC(=NNc1ccc(Cl)cc1)C(=O)c1ccncc1 the results were Mtb hypoxia rep 5.
Screening O=C1C(=Cc2ccco2)N=C(N2CCCCC2)N1c1ccccc1 returned Mtb hypoxia rep 3.
Screening O=C(COC(=O)c1ccccc1O)NC1CCCc2ccccc21 (centres undefined) returned FadD28 FP inh -2, BioA inh 0 and Mtb hypoxia rep 33*.
`CCS(=O)(=O)NCCc1cc2c(OC)ccc(OC)c2[nH]c1=O` gave 3CLpro inhibitor 6, FadD28 FP inh 0, BioA inh 0 and VHR inh abs 53*.
`O=C(NN=Cc1ccc2c(c1)OCO2)C(=O)Nc1ccc2ccccc2c1` gave Mtb hypoxia rep 2.
`COc1ccc(NC(=S)NC(=O)C2CCCCC2)cc1` gave 3CLpro inhibitor 5, FadD28 FP inh -4, BioA inh 1 and VHR inh abs -3.
CC(=NNC(=O)c1ccc([N+](=O)[O-])cc1)C(=NO)C(=O)Nc1ccccc1 was read as Mtb hypoxia rep 1.
Screening COc1ccccc1-c1n[nH]c2c1C(C)CCC2C(C)C (centres undefined) returned Mtb hypoxia rep -1.
For O=C(CN1C(=O)NC2(CCOc3ccccc32)C1=O)c1ccc(Cl)cc1 (centres undefined) the results were FadD28 FP inh 16*, BioA inh -1 and Mtb hypoxia rep -2.
Screening COc1ccc(C2C=C(C(=O)O)OC(OCc3ccc(CO)cc3)C2)cc1 (centres undefined) returned Mtb hypoxia rep -6.
